From PubChem BioAssay
This excerpt belongs to a sample that is enriched for hits.
CHX counter: counter-screen for Shiga toxin inhibitors: cycloheximide protein synthesis inhibition | max response, % | 12% of 300,000 active | AID 2314 | cell reporter, cycloheximide protein synthesis inhibition counterscreen; in the data active = max response mostly above about 13%, no sharp cut-off; inactive = mostly below about 14%; note: read at 38.3 µM for the half of the compounds with a filed dose
Shiga inhibitor: inhibitors of Shiga toxin in Vero cells | 9.2% of 290,000 active | AID 2315 | inhibition, % at 38.7 µM | Vero cells, Shiga toxin protein synthesis inhibition reporter; in the data active = inhibition mostly above about 28%, no sharp cut-off; inactive = mostly below about 43%
LmPK inh: inhibitors of Leishmania mexicana pyruvate kinase | AID 1721 | Potency, µM (highest dose often 57.5 µM), most hits filed as inhibitors | 0.37% of 290,000 active | purified LmPK, Kinase-Glo ATP luminescence, 1 h | Q27686
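In 50 mM imidazole pH 7.2 with 7 mM MgCl2, LmPK (0.1 nM) turned over PEP (0.5 mM) and ADP (0.1 mM) for 1 h at room temperature. Luciferase read-out of ATP.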
Giardia FBPA inh-1: inhibitors of Giardia lamblia fructose-1,6-bisphosphate aldolase. purified Giardia FBPA. A8B2U2. AID 2451. 0.71% of 290,000 active. Potency, µM (highest dose often 59.6 µM), actives largely listed as inhibitors; note: nearly all actives have a fitted effect of over 55% in size
Target sequence (A8B2U2 whole entry, looked up): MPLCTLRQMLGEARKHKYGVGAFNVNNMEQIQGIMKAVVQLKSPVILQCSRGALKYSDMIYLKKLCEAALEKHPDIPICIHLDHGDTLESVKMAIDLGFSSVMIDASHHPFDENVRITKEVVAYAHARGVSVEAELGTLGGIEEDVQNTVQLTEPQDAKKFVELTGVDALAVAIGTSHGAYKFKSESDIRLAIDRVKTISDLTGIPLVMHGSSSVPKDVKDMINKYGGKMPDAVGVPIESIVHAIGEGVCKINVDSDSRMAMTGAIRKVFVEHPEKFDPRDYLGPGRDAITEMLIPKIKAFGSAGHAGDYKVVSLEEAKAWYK
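Giardia FBPA (40 nM reagent) was preincubated 10 min at RT with compound (up to 57.5 uM final), then substrate plus GAPDH/TPI/NAD/arsenate coupling system with diaphorase/resazurin was added; resorufin fluorescence (525/598 nm) was read after 20 min.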
TbPYK inhibitor: T. brucei pyruvate kinase inhibition; Q57TT1; TbPYK enzyme, Kinase-Glo Plus ATP luminescence, 45 min; Potency, µM (series often up to 76.8 µM), hits mostly inhibitors; 0.12% of 410,000 active; AID 624173; note: nearly all actives have a fitted effect of over 50% in size
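Enzyme and substrate buffer are dispensed first and compound is pin-transferred. ADP at 130 uM final then starts the reaction, which runs 45 min at room temperature. Detection reagent is added for 10 min before luminescence is imaged.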
Sm TGR inh: blocks Schistosoma mansoni thioredoxin glutathione reductase; purified TGR, DTNB reduction, TNB absorbance 405 nm; Q962Y6; 3% of 360,000 active; Potency, µM (series often up to 114 µM), most hits filed as inhibitors; note: nearly all actives have a fitted effect of over 60% in size
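TGR 20 nM + NADPH 100 uM (dispensed conc.), cpd preinc 15 min RT; start with NADPH (500 uM addition) then DTNB (15 mM addition). Kinetic TNB absorbance, 405 nm filter. Four-parameter Hill fit across titration.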
Giardia growth: blocks growth of Giardia lamblia trophozoites | Potency, µM (doses to about 57.5 µM), actives largely listed as inhibitors | AID 2785 | Giardia lamblia trophozoite growth inhibition | 5% of 1,500 active | shares compounds with Giardia FBPA inh-1;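 note: trophozoites exposed to compound for 48 h at 37 °C; nearly all actives have a fitted effect of over 70% in size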
Mammal cell tox: toxic to mammalian cells in Giardia aldolase counter-screen. shares compounds with Giardia FBPA inh-1. mammalian cell viability counter-screen, qHTS. Potency, µM (doses to about 57.5 µM), usual class: inhibitors. 4% of 1,500 active. AID 2786;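 note: Chinese hamster ovary cells used as mammalian cytotoxicity surrogate; viability measured as cellular ATP by luminescence; compound exposure lasted 48 h before reading; nearly all actives have a fitted effect of over 60% in size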
Giardia FBPA inh-2: confirmation of Giardia fructose-bisphosphate aldolase inhibitors | shares compounds with Giardia FBPA inh-1 | purified Giardia aldolase enzyme activity, qHTS | Potency, µM (doses to about 57.5 µM), hits mostly inhibitors | 5% of 1,500 active; note: nearly all actives have a fitted effect of over 45% in size
Rabbit aldolase: selectivity test for Giardia aldolase inhibitors: rabbit aldolase | Potency, µM (titrated, usually from 57.5 µM), hits mostly inhibitors | AID 2794 | 4% of 1,500 active | shares compounds with Giardia FBPA inh-1 | Rabbit muscle FBPA enzyme inhibition, selectivity counter-screen; note: nearly all actives have a fitted effect of over 60% in size
Target sequence (P00883 whole entry, looked up): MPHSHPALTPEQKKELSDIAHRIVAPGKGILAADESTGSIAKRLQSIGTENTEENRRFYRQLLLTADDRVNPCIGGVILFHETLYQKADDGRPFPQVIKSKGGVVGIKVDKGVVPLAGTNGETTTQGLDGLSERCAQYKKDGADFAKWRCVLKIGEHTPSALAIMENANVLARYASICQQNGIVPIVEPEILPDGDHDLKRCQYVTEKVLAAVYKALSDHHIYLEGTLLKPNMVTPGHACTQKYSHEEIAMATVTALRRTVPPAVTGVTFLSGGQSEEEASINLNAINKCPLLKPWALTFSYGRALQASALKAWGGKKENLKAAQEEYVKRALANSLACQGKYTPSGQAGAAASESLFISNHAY
GAPDH counter: counter-screen for Giardia aldolase inhibitors: GAPDH coupling enzyme; shares compounds with Giardia FBPA inh-1; 6% of 1,500 active; Potency, µM (highest dose often 57.5 µM), actives largely listed as inhibitors; GAPDH coupling enzyme counterscreen, biochemical, qHTS; AID 2795; note: nearly all actives have a fitted effect of over 55% in size
Numbers stand for hits; i = inactive; ? = inconclusive; nt = no result shown; [ ] = another dose, or the depositor's remark. Unless noted, calls come from the whole dose curve; as a rule, active = well fitted curve in the direction sought with a large enough effect; inconclusive = small, poorly fitted or top-dose-only effect, or another doubt; inactive = no such curve, though single readings can be large; an effect the other way counts as inactive or inconclusive.

SMILES	CHX counter	Shiga inhibitor	LmPK inh	Giardia FBPA inh-1	TbPYK inhibitor	Sm TGR inh	Giardia growth	Mammal cell tox	Giardia FBPA inh-2	Rabbit aldolase	GAPDH counter
COc1cccc(NC(=O)c2cnn(-c3ccccc3)c2-n2cccc2)c1	nt	nt	nt	nt	i	i	nt	nt	nt	nt	nt
N#Cc1ccccc1S(=O)(=O)N1CCN(CC(O)COc2ccccc2F)CC1 (stereo not drawn)	i	i	i	16µM	i	i	?	i	i	i	i
O=C1NCCN1CCN1CCC(c2cn(-c3ccc(F)cc3)c3ccc(Cl)cc23)CC1	nt	nt	nt	nt	i	nt	nt	nt	nt	nt	nt
COc1ccc(/C=N/NC2=NS(=O)(=O)c3ccccc32)cc1OC	i	i	i	10µM	i	i	i[10.4 µM]	i	i	i	i
CCOC(=O)c1cnc(-c2ccccc2O)nc1Cl	36	70	i	20µM	i	i	?	i	?	?	?
CCC(=O)n1nc(-c2cccnc2)nc1NCc1ccc(OC)cc1	i	i	i	i	i	i	nt	nt	nt	nt	nt
CC(C)c1ccccc1OCC(O)CN1CCN(S(=O)(=O)c2ccc([N+](=O)[O-])cc2)CC1 (stereo not drawn)	i	i	i	18µM	i	i	5.6µM	i	i	i	i
Cn1nccc1C(=O)Nc1nnc(C2CC2)s1	i	i	i	nt	i	i	nt	nt	nt	nt	nt
O=C(O)c1cc(NCc2ccc3c(c2)OCO3)ccc1N1CCOCC1	i	i	i	i	nt	i	nt	nt	nt	nt	nt
Cc1ccc(NC(=O)CN(C)S(=O)(=O)c2ccc3c(c2)n(C)c(=O)c(=O)n3C)cc1C	nt	nt	nt	nt	i	i	nt	nt	nt	nt	nt
Nc1nnnn1CC(=O)N/N=C/c1ccccn1	i	i	i	18µM	i	i	i	i	i	i	i
N#Cc1cccc(-c2nccc(NCc3cccnc3)n2)c1	nt	nt	nt	i	nt	nt	nt	nt	nt	nt	nt
CC(=O)Nc1cccc(-c2csc(NCc3ccccc3)n2)c1	11	i	i	20µM	i	i	i	i	i	i	i
O=C(O)c1cccc(-n2c(-c3cnccn3)n[nH]c2=S)c1	i	i	i	20µM	i	i	i[10.4 µM]	i	i	i	i
O=C(O)c1cccnc1C(=O)O	nt	nt	nt	0.63µM	i	i	i	i	i	i	i
C=CCn1c(-c2ccoc2)n[nH]c1=S	i	i	i	2.5µM	?	i	?	i	i	i	i
O=C(CSc1nc(C2CC2)nc2ccccc12)N1CCc2ccccc21	nt	nt	nt	nt	i	nt	nt	nt	nt	nt	nt
O=C1NC(=O)/C(=C/c2ccc(-c3cc(C(=O)O)ccc3Cl)o2)S1	i	i	i	32µM	i	i	i	i	i	i	i
COc1nc(N/N=C/c2ccc(-c3ccccc3[N+](=O)[O-])o2)nc(N2CCOCC2)n1	70	110	i	4.5µM	i	i	i	i	?	?	40µM
CC(NC(=O)NNC(N)=S)(C(F)(F)F)C(F)(F)F	i	i	i	18µM	i	i	i	i	i	i	i
CN(C)S(=O)(=O)c1ccc(C(=O)Nc2nnc(-c3ccco3)o2)cc1	i	i	i	6.3µM	i	i	i	i	i	i	i
CCCCCCCCCCCCCC[C@@H](O)[C@@H](O)[C@@H](N)CO	i	i	nt	i	nt	nt	nt	nt	nt	nt	nt
Cc1ccc(OCC(=O)N(Cc2ccco2)Cc2ccco2)cc1C	nt	nt	nt	nt	i	i	nt	nt	nt	nt	nt
CCC(=O)NC1=C(Cl)C(=O)C(NC(=O)CC)=C(Cl)C1=O	14	i	?	1.8µM	2.5µM	0.22µM	i	?	2.9µM	5.2µM	3.7µM
Cc1ccc(NC(=O)c2sc(=S)n(-c3cc(C)ccc3F)c2N)cc1	i	i	i	18µM	i	i	i	i	i	?	i
SMILES	CHX counter	Shiga inhibitor	LmPK inh	Giardia FBPA inh-1	TbPYK inhibitor	Sm TGR inh	Giardia growth	Mammal cell tox	Giardia FBPA inh-2	Rabbit aldolase	GAPDH counter
O=C(Nc1n[nH]c(=S)s1)c1ccco1	i	i	i	7.1µM	?	i	i	i	40µM	i	i
COc1ccc(OC)c(NC(=O)CSc2ncc3c(n2)-c2ccccc2N(C)S3(=O)=O)c1	nt	nt	nt	nt	i	i	nt	nt	nt	nt	nt
CN1CCN(c2ncc3c(n2)CCN(Cc2ccccc2Cl)C3)CC1	nt	nt	nt	nt	i	i	nt	nt	nt	nt	nt
CCOc1ccc(NC(=O)Cn2c(=O)c(CNc3ccc(OC)cc3)cc3ccc(OC)cc32)cc1	nt	nt	nt	nt	i	i	nt	nt	nt	nt	nt
CC1CN(C(=O)N2CCC(C(=O)N3CCN(c4ccccc4)CC3)CC2)c2cc(Cl)ccc2O1 (stereo not drawn)	nt	nt	nt	nt	i	i	nt	nt	nt	nt	nt
O=C(N/N=C/c1ccccn1)c1cccc(S(=O)(=O)Nc2ccccc2Cl)c1	i	i	i	16µM	i	i	?	i	i	i	?
Cn1c(=O)[nH]c(=O)c2c1[nH]c(=S)n2CCCc1ccccc1	i	i	i	3.5µM	?	i	i	i	i	35µM	i
Cc1ccccc1C(=O)Oc1cccc(Nc2ncnc3ccccc23)c1	nt	nt	nt	nt	i	nt	nt	nt	nt	nt	nt
CN1C(=O)/C(=C/C=C/c2ccco2)C(=O)NC1=S	i	i	i	16µM	i	?	i	i	i	i	i
CC(=O)/C(=N\Nc1ccc(C)cc1)Sc1nncn1C	i	i	i	3.5µM	?	i	i	i	i	i	i
CNC(=S)N(C)CCc1cc2c(c(OC)c1C=C1C(=O)NC(=O)NC1=O)OCO2	i	i	i	7.1µM	i	?	i	i	i	i	i
Cc1c(NC(=O)C(C)Oc2ncnc3ccccc23)c(=O)n(-c2ccccc2)n1C (stereo not drawn)	i	i	i	i	i	i	nt	nt	nt	nt	nt
O=C(NNC(=O)c1ccccc1[N+](=O)[O-])c1ccccn1	i	i	i	16µM	i	i	i[10.4 µM]	i	i	i	i
COc1ccc(-c2cn3c(C)c(C(=O)Nc4ccncc4)sc3n2)cc1	i	i	i	i	i	i	nt	nt	nt	nt	nt
Cc1ccccc1/C=N/Nc1nc2ccccc2c(=O)n1O	20	75	i	18µM	i	i	?	i	i	i	i
CC(NC(=O)c1ccc2nc(Cc3cccc(Cl)c3)oc2c1)c1ccncn1 (stereo not drawn)	nt	nt	nt	nt	i	nt	nt	nt	nt	nt	nt
COC(=O)c1cc2occc2n1CC(=O)Nc1ccc(N(C)C)cc1	nt	nt	nt	nt	i	i	nt	nt	nt	nt	nt
